Screening results: PubChem, Broad Institute
Pf Dd2 inh: P. falciparum Dd2 growth inhibitors, primary screen, SYBR Green fluorescence, single dose replicates. 72 h; active compounds read low. activity change, % at 10 µM. hit rate 2.3% among 94,000; in the data active = activity change below about -80%
C diff growth: C. difficile growth inhibitors, primary screen, HTS. Clostridium difficile clinical isolate growth, OD600, 24 h; active compounds read low. growth activity, negative = inhibition, % at 16 µg/mL (by protocol). hit rate 0.25% among 86,000. AID 1259249, 2017;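 active = mean growth activity at or below -80% and every replicate also at or below -80%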;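 also: 0% = DMSO wells and -100% = levofloxacin 16 µg/mL wells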
An asterisk follows results filed as active; ? = inconclusive; . = no result shown; ! = not confirmed by another sample. Most compounds without a hit are left out; they make up all but 2.3% or so of the library.

SMILES | Pf Dd2 inh | C diff growth
C[C@@H]1CCCCO[C@@H](CN(C)Cc2ccc(Cl)c(Cl)c2)[C@H](C)CN([C@@H](C)CO)C(=O)c2cc(NC(=O)Nc3ccc(C(F)(F)F)cc3)ccc2O1 | -85* | 16
COc1ccc(CN2C[C@@H](C)[C@@H](OC)CN(C)C(=O)c3cc(NC(=O)c4nc5ccccc5s4)ccc3OC[C@@H]2C)cc1 | -61 | .
C[C@@H]1CN([C@@H](C)CO)S(=O)(=O)c2ccc(/C=C/c3ccccc3)cc2O[C@@H]1CN(C)C(=O)Nc1ccc(F)cc1 | -89* | -2
O=C(NCC1CC1)[C@@H]1N[C@@H]2c3ccc(-c4ccccc4F)c(=O)n3C[C@@H]2[C@H]1CO | 4 | 0
CCCN(C)C[C@H]1OCCCC[C@@H](C)Oc2ccc(NS(=O)(=O)c3ccc(F)cc3)cc2C(=O)N([C@H](C)CO)C[C@@H]1C | 0 | -6
C[C@H](CO)N1C[C@H](C)[C@@H](CN(C)S(=O)(=O)c2ccc(Cl)cc2)OCCCC[C@H](C)Oc2ccc(NC(=O)c3ccccc3)cc2C1=O | -36 | 7
C[C@H](CO)N1C[C@H](C)[C@@H](CN(C)C(=O)C2CC2)OCc2ccccc2-c2ccccc2C1=O | 72 | -8
C[C@H]1CN([C@@H](C)CO)S(=O)(=O)c2ccc(C#Cc3ccncc3)cc2O[C@@H]1CN(C)S(=O)(=O)c1ccc(F)cc1 | -88* | -2
CO[C@H]1CN(C)C(=O)c2ccc(NS(=O)(=O)CC(F)(F)F)cc2OC[C@@H](C)N(C)C[C@H]1C | 28 | -1
O=C(Nc1cc(F)ccc1F)N1CC(=O)N2[C@H](CO)[C@@H](c3ccc(C#CC4CCCCC4)cc3)[C@@H]2C1 | -82* | 22
CCc1nc(N2[C@H](C#N)[C@H](c3ccccc3-c3ccccc3F)[C@H]2CO)sc1C | -86* | -5
O=C(N[C@H]1CC[C@H](CCNC(=O)c2ccccc2F)O[C@H]1CO)c1ccc2c(c1)OCO2 | 14 | -2
CO[C@H](C(=O)N(C)C[C@H]1OCc2ccccc2-c2c(n(C)c3ccccc23)C(=O)N([C@H](C)CO)C[C@H]1C)c1ccccc1 | 100 | 4
CCCN(C)C[C@H]1Oc2cc(-c3ccncc3)ccc2S(=O)(=O)N([C@@H](C)CO)C[C@H]1C | -68 | 2
CCC(=O)N1CCCCN2[C@H](C1)[C@H](c1ccc(C#Cc3ccccc3F)cc1)[C@@H]2CO | -19 | -6
C[C@H]1CN([C@@H](C)CO)C(=O)c2cccc(NS(=O)(=O)c3ccccc3)c2O[C@H]1CN(C)Cc1ccc(C(=O)Nc2ccccc2N)cc1 | -88* | 6
Cc1ccc(S(=O)(=O)N(C)C[C@@H]2OCCCC[C@@H](C)Oc3ccc(NC(=O)NC4CCCCC4)cc3C(=O)N([C@@H](C)CO)C[C@H]2C)cc1 | -71 | -4
C/C=C/c1ccc2c(c1)O[C@@H](CN(C)Cc1ccc(C(=O)O)cc1)[C@H](C)CN([C@@H](C)CO)S2(=O)=O | 26 | 0
C[C@@H]1CN([C@@H](C)CO)C(=O)c2cc(C#CCc3ccccc3)cnc2O[C@H]1CN(C)C(=O)C1CCCCC1 | -82* | 15
COc1ccc(CN(C)C[C@H]2OCCCC[C@@H](C)Oc3ccc(NC(=O)Nc4ccc(C(F)(F)F)cc4)cc3C(=O)N([C@H](C)CO)C[C@@H]2C)cc1 | -66 | -36
C[C@H]1CCCCO[C@@H](CN(C)C(=O)Nc2ccc(F)cc2)[C@@H](C)CN([C@@H](C)CO)C(=O)c2cc(NS(=O)(=O)c3cccs3)ccc2O1 | -57 | 3
COc1ccc(S(=O)(=O)N(C)C[C@H]2OCCCC[C@H](C)Oc3ccc(NC(=O)Cc4ccccc4)cc3C(=O)N([C@H](C)CO)C[C@H]2C)cc1 | -84* | 7
Cc1cc(C(=O)Nc2cccc3c2O[C@@H](CN(C)Cc2ccc(C(=O)Nc4ccccc4N)cc2)[C@H](C)CN([C@H](C)CO)C3=O)n(C)n1 | -92* | -3
C[C@@H]1CN([C@@H](C)CO)S(=O)(=O)c2ccc(-c3ccc(F)cc3)cc2O[C@H]1CN(C)CC1CC1 | -25 | 4
C[C@@H]1CN([C@@H](C)CO)C(=O)c2cc(NC(=O)C3CCCCC3)ccc2O[C@@H](C)CCCCO[C@H]1CN(C)C(=O)Nc1cccc2ccccc12 | -78 | -4
SMILES | Pf Dd2 inh | C diff growth
C[C@H](CO)N1C[C@H](C)[C@H](CN(C)C(=O)C2CCCCC2)OCCCC[C@H](C)Oc2ccc(NC(=O)Nc3ccc(C(F)(F)F)cc3)cc2C1=O | -24 | -1
N#C[C@@H]1[C@H](c2ccc(C3=CCCCC3)cc2)[C@@H](CO)N1C(=O)NC1CCCC1 | -83* | -5
C[C@H]1CCCCO[C@@H](CN(C)Cc2ccccc2)[C@@H](C)CN([C@@H](C)CO)C(=O)c2cc(NC(=O)Nc3ccc4c(c3)OCO4)ccc2O1 | -86* | -3
O=C(Nc1ccc(F)cc1)Nc1ccc2c(c1)[C@H]1C[C@@H](CC(=O)N3CCOCC3)O[C@@H](CO)[C@H]1O2 | 5 | -2
CNC(=O)C[C@@H]1CC[C@H]2[C@@H](COC[C@H](O)CN2C(=O)Nc2ccc(Cl)c(Cl)c2)O1 | -4 | -4
C[C@@H]1CCCCO[C@@H](CN(C)C(=O)Nc2cccc3ccccc23)[C@@H](C)CN([C@@H](C)CO)C(=O)c2cc(NC(=O)Cc3ccccc3)ccc2O1 | -92* | -3
N#C[C@H]1[C@H](c2ccc(C3=CCCCC3)cc2)[C@H](CO)N1C(=O)NC1CCCC1 | -37 | -10
O=C(NC[C@@H]1N[C@@H](CO)[C@H]1c1ccc(-c2ccccc2F)cc1)c1ccccc1 | -12 | 27
CCC(=O)N1[C@H](CNC(C)=O)[C@H](c2ccc(-c3cccc(F)c3)cc2)[C@@H]1CO | 3 | -8
COc1ccccc1CN1CC[C@H]2[C@H](CO)Nc3ccc(-c4cccc(F)c4)cc3[C@H]21 | -67 | -2
COc1cccc(CN2C[C@@H]3N[C@H](C2)C3c2ccc(-c3ccc(C#N)cc3)cc2)c1 (some centres not stated) | ? | 68
CC(C)C#Cc1ccc([C@@H]2[C@H](CO)N3CCCCN(C(=O)c4ccc5c(c4)OCO5)C[C@@H]23)cc1 | -83* | -15
COc1ccccc1NC(=O)N1CCCCN2[C@@H](CO)[C@@H](c3ccc(-c4cccc(C)c4)cc3)[C@@H]2C1 | -83* | -80*
O=C(C[C@H]1CC[C@H]2[C@@H](COC[C@H](O)CN2C(=O)Nc2cc(Cl)cc(Cl)c2)O1)N1CCOCC1 | . | -96*!
C[C@H]1CN([C@@H](C)CO)C(=O)c2cc(C3=CCCCC3)cnc2O[C@@H]1CN(C)Cc1ccccn1 | -3 | -1
CC(C)NC[C@@H]1[C@H](c2ccc(C3=CCCCC3)cc2)[C@H](CO)N1C(=O)NC(C)C | -41 | 46
C[C@@H]1CCCCO[C@H](CN(C)Cc2ccc(Cl)c(Cl)c2)[C@@H](C)CN([C@H](C)CO)C(=O)c2cc(NC(=O)C3CCCCC3)ccc2O1 | -22 | 4
O=C(C[C@H]1CC[C@H](NC(=O)C2CC2)[C@H](CO)O1)NCc1ccncc1 | 23 | 0
COc1ccc(CN(C)C[C@H]2OCCCC[C@@H](C)Oc3ccc(NC(=O)Nc4ccc(C(F)(F)F)cc4)cc3C(=O)N([C@@H](C)CO)C[C@@H]2C)cc1 | -63 | -101*
